Among all 63,000 compounds or so, about 1,100 (1.7%) were called active.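 The calls were made as follows: active = compounds whose percent cytotoxicity in the single-dose primary screen, scaled between solvent and toxic-drug controls, exceeds 50; inactive = the rest.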 For the sample, actives were picked, then their nearest neighbours and some compounds at random. Results with a measured potency or affinity are listed apart.
assay: cytotoxicity in KRAS-transformed pancreatic duct cells, primary screen, cell-based, fluorescence, HTS (AID 431); conditions: HPDE-C7K KRASV12 cells, Alamar Blue viability, 48 h; at 10 µM; active compounds read high;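 also: 0% = DMSO solvent wells and 100% = doxorubicin-treated wells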

Row | SMILES | cytotoxicity
1 | CC(C)(C)Cc1nc(-c2ccccn2)no1 | -9.1% (inactive)
2 | Cc1ccc(C(=O)NCc2ccco2)cc1S(=O)(=O)N1CCCCC1 | -20.4% (inactive)
3 | CC(=O)O[C@@]12CO[C@@H]1C[C@H](O)[C@@]1(C)C(=O)[C@H](O)C3=C(C)[C@@H](OC(=O)[C@H](O)[C@@H](NC(=O)OC(C)(C)C)c4ccccc4)C[C@](O)([C@@H](OC(=O)c4ccccc4)[C@H]21)C3(C)C | 52.1% (active)
4 | Cc1ccc(C)c(N2CCN(C(=O)c3ccc(NS(=O)(=O)c4c(C)noc4C)cc3)CC2)c1 | 17.4% (inactive)
5 | COc1ccc(-c2cc(C(F)(F)F)nc(SCC(=O)Nc3cc(C)on3)n2)cc1 | -11.8% (inactive)
6 | CN1C(=O)CC(C(=O)Nc2ccc(F)cc2)SC1=Nc1ccc2c(c1)OCO2 (centres undefined) | 12.5% (inactive)
7 | C=CCc1ccc(OCC(O)CN2CCCCC2C)c(OC)c1 (centres undefined) | 22.6% (inactive)
8 | O=C1CC(c2ccccc2)CC2=C1CN(C1CCCCC1)CN2 (centres undefined) | 22% (inactive)
9 | CC(=O)N1CCc2c(sc(NC(=O)CN3C(=O)CCC3=O)c2C(N)=O)C1 | 0.3% (inactive)
10 | Cc1cc(C)nc(SC2=CS(=O)(=O)c3ccccc32)n1 | 2.9% (inactive)
11 | CCOc1ccc(-c2[nH]ncc2Oc2ccccc2OC)c(O)c1 | 61.4% (active)
12 | c1ccc2nc(N3CCOCC3)c(N3CCOCC3)nc2c1 | -2.3% (inactive)
13 | c1ccc2c(c1)oc1c(Nc3ccc4c(c3)OCO4)ncnc12 | -23.6% (inactive)
14 | O=C1COc2ccc3ccccc3c2CN1 | -9.6% (inactive)
15 | CCCn1c(NC(=O)c2ccc(C)cc2)nc2ccccc21 | -46.1% (inactive)
16 | COc1ccc(C2=NOC(C(=O)NCc3ccc(F)cc3)C2)cc1 (centres undefined) | 43% (inactive)
17 | O=C(c1ccco1)N1CCN(c2ncnc3c2[nH]c2ccccc23)CC1 | 21.1% (inactive)
18 | CCCCCOc1ccc(C(=O)NC(C(=O)O)C(C)C)cc1 (centres undefined) | 6.5% (inactive)
19 | OCCOCCN1CCN(C(c2ccccc2)c2ccc(Cl)cc2)CC1 (centres undefined) | 26.4% (inactive)
20 | COc1ccc(-n2nc(C(=O)NCC(=O)NCC3CCCO3)c3ccccc3c2=O)c(OC)c1 (centres undefined) | 0.7% (inactive)
21 | COc1ccc2nc3oc(C(=O)N4CCN(c5cccc(Cl)c5)CC4)cc3cc2c1 | 25.9% (inactive)
22 | O=C(O)c1oc2ccccc2c1-n1cccc1 | 7.2% (inactive)
23 | CC1CCCCN1S(=O)(=O)c1ccc(C(=O)Nc2nnc(-c3ccccc3Cl)o2)cc1 (centres undefined) | 56.7% (active)
24 | COc1ccc(N(CC(=O)Nc2cc(C)ccc2OC)S(=O)(=O)c2c(C)noc2C)cc1 | 9.5% (inactive)
25 | COc1ccc(C2NC(=O)c3n[nH]c(C)c32)c(OC)c1 (centres undefined) | 2.8% (inactive)

Row | SMILES | cytotoxicity
26 | CSc1ccc2[nH]c(=O)cc(C)c2c1 | -15.6% (inactive)
27 | CCOc1ccc2nc(NC(=O)CN3CCC(n4nnc5cc(F)ccc54)CC3)sc2c1 | 66.6% (active)
28 | Cc1occc1C(=O)Nc1cccc(C(=O)NCc2ccccc2)c1 | -17.7% (inactive)
29 | CCOC(=O)/C=C(\C)Sc1cc(=O)oc2ccccc12 | 77.6% (active)
30 | Cc1ccc(C)c(Cn2c(C(C)O)nc3ccccc32)c1 (centres undefined) | -16.7% (inactive)
31 | CN1CCCC(OC(=O)c2cc(Cl)ccc2Cl)C1 (centres undefined) | -23.9% (inactive)
32 | COc1cc2c(cc1NC(=O)CCCN1C(=O)CCC1=O)oc1ccccc12 | 15.2% (inactive)
33 | COc1cccc(C=NCCNC(=O)c2nonc2N)c1O | -2.1% (inactive)
34 | CON(C)c1nc(Oc2ccc(=O)[nH]n2)nc(N(C)C)n1 | -15.6% (inactive)
35 | CC(C)NC(=O)c1ccccc1-c1nc(-c2ccccc2Cl)no1 | 6% (inactive)
36 | N#Cc1ccc(NC(=O)c2cc3cc4c5c(c3oc2=N)CCCN5CCC4)cc1 | 12.7% (inactive)
37 | CCOC(=O)C1=C(C)Nc2nnnn2C1c1cccc(OC)c1OC (centres undefined) | -16.1% (inactive)
38 | CCOc1ccc(-n2cnnn2)cc1S(=O)(=O)NCc1ccccc1 | 4.1% (inactive)
39 | Cn1nnnc1SCCNC/C=C/c1ccccc1 | 14.4% (inactive)
40 | O=C(Nc1nc2c(s1)CCc1ccccc1-2)c1cccs1 | -14.1% (inactive)
41 | O=C(NCCCN1CCN(CCCNC(=O)c2ccccc2F)CC1)c1ccccc1F | -23.8% (inactive)
42 | Cn1cc(C(=O)NC2CCCCCCC2)c(=O)c2cc(S(=O)(=O)N3CCCC3)ccc21 | -3.8% (inactive)
43 | Cc1sc2nc(SCC(=O)NCc3ccco3)n(-c3ccccc3)c(=O)c2c1C | 7.2% (inactive)
44 | CCN(CC)c1ccc2cc(C(=O)Nc3ccccn3)c(=O)oc2c1 | 18.9% (inactive)
45 | COc1ccc(C(=O)OCCN2C(=O)c3ccccc3C2=O)cc1 | 1.1% (inactive)
46 | CCCc1cc(C(=O)Cc2ccc(C(=O)OCC)o2)c(O)cc1O | 24.5% (inactive)
47 | COc1cc(-c2nnc(COc3ccc4cc(Br)ccc4c3)o2)cc(OC)c1OC | 75.7% (active)
48 | CC(=O)Nc1nc(C)c(-c2csc(Nc3ccc(O)cc3)n2)s1 | 63.2% (active)
49 | O=S(=O)(Nc1ccc2oc(-c3ccccc3)nc2c1)c1ccccc1 | 15.5% (inactive)
50 | CCc1nnc(NC(=O)CSc2nc3c(cc2C#N)CCC3)s1 | 33.4% (inactive)

Row | SMILES | cytotoxicity
51 | COCCN(CC(=O)NCc1ccccc1)C(=O)CCC(=O)Nc1ccccn1 | 4.7% (inactive)
52 | CCCCOC(=O)Nc1ccccc1C(N)=O | -5.7% (inactive)
53 | CCCCCN=Cc1c(C)[nH]n(-c2nc3ccccc3s2)c1=O | 13.1% (inactive)
54 | CN1CCN(CCC(=O)N2c3ccccc3Sc3ccc(Cl)cc32)CC1 | 35.1% (inactive)
55 | C=C(C)COc1ccc(-c2[nH]ncc2Oc2ccccc2OCC)c(O)c1 | 78.4% (active)
56 | CC(C)CSc1nc2c(c(=O)[nH]c(=O)n2C)n1CC(O)COc1cccc2ccccc12 (centres undefined) | 63.6% (active)
57 | COc1cccc(N2CCN(Cc3coc4c(Cl)cc(Cl)cc4c3=O)CC2)c1 | 65% (active)
58 | O=C(NCCCN1CCCCCC1)c1ccc2c(c1)NC(=O)C(N1CCOCC1)S2 (centres undefined) | -17.2% (inactive)
59 | CCS(=O)(=O)N1CCN(c2cccc(C)c2C)CC1 | -2.5% (inactive)
60 | CCOC(=O)CC(=O)Nc1nc2ccccc2s1 | -6.8% (inactive)
61 | COc1cccc(-c2nnc3n2N=C(c2cccc(Br)c2)CS3)c1 | -14.8% (inactive)
62 | COc1ccc(C2=NOC(C(=O)NCCCN3CCOCC3)C2)cc1 (centres undefined) | 1.1% (inactive)
63 | Cc1ccc(C)c(N(CC(=O)NCc2ccc3c(c2)OCO3)C(=O)CCC(=O)Nc2ccccn2)c1 | -28% (inactive)
64 | COc1cccc(-n2nnnc2SCC(=O)c2cc(OC)ccc2OC)c1 | -8.2% (inactive)
65 | O=C(c1ccco1)N1CCN(c2nc(C(F)(F)F)nc3c2nnn3Cc2ccccc2)CC1 | -16.9% (inactive)
66 | COc1ccc(OC)c(C2C(C#N)=C(N)Oc3cc(N)ccc32)c1 (centres undefined) | 9.4% (inactive)
67 | CN(Cc1ccccc1)C(=O)C1CCN(Cc2ccc(F)cc2)CC1 | 8.6% (inactive)
68 | COc1ccc(C2CC(=O)c3c([nH]c(C(=O)OC(C)C)c3C)C2)cc1OC (centres undefined) | -16.2% (inactive)
69 | CCCOC(=O)c1[nH]c2c(c1C)C(=O)CC(c1ccc(OC)c(OC)c1)C2 (centres undefined) | -0.9% (inactive)
70 | CSc1ccc(S(=O)(=O)Nc2ccc(N3CCOCC3)c(Cl)c2)cc1 | -2.9% (inactive)
71 | O=c1c2c3c(sc2ncn1/N=C/c1ccco1)CCCC3 | 1.1% (inactive)
72 | C=CCOC(=O)C1=C(C)Nc2nnnn2C1c1cccc(OC)c1OC (centres undefined) | 1.2% (inactive)
73 | Cc1c(C(=O)OC(C)C)[nH]c2c1C(=O)CCC2 | 18% (inactive)
74 | Cc1onc(-c2ccccc2Cl)c1C(N)=O | 8% (inactive)
75 | O=C(Nc1ccc2nc(-c3ccco3)c(-c3ccco3)nc2c1)N1CCCCCC1 | 38.8% (inactive)

Row | SMILES | cytotoxicity
76 | CCn1c2c(c3cc(C(=O)O)ccc31)CCCC2=O | -19.1% (inactive)
77 | CCSc1nnc(NC(=O)CSc2nnc(Cc3cccn3C)n2-c2ccc(C)cc2)s1 | 50.6% (active)
78 | CSCCOC(=O)c1[nH]c2c(c1C)C(=O)CC(c1ccco1)C2 (centres undefined) | 59.3% (active)
79 | COc1ccc(CCNC(=O)Cn2c(=O)n(Cc3ccco3)c(=O)c3ccc(Cl)cc32)cc1OC | 4.2% (inactive)
80 | N#Cc1nc(-c2ccc(OCc3ccccc3)cc2)oc1NCc1cccnc1 | 12.7% (inactive)
81 | CCOc1ccc(C2C3=C(CCCC3=O)Nc3nc(C(F)(F)F)nn32)cc1OC (centres undefined) | 1.4% (inactive)
82 | O=C(NCc1ccccc1)N1CCC(c2nc3ccccc3[nH]2)CC1 | -0.6% (inactive)
83 | CC(C)(CSc1nncn1N)NS(=O)(=O)c1ccc(Cl)cc1 | 0% (inactive)
84 | O=C1c2ccccc2C(=O)N1CCCc1nc2ccccc2c(=O)n1CCCn1ccnc1 | -31.5% (inactive)
85 | CCCOC(=O)c1ccc(-c2c(C)noc2-c2ccc(OC)cc2O)o1 | 1.5% (inactive)
86 | COc1nc(-c2ccccc2)cc(C(F)(F)F)n1 | -0.7% (inactive)
87 | CCO/C=N/c1c(C#N)c(CC#N)nn1-c1ccccc1 | -4.3% (inactive)
88 | O=C(COC(=O)c1ccc2c(c1)OCO2)NCc1ccc(Cl)cc1 | 8.3% (inactive)
89 | COc1ccc(-n2nnc3c(SCc4ccccc4)ncnc32)cc1 | 2.7% (inactive)
90 | Cn1c2c(c(=O)n(C)c1=O)CN(Cc1ccc3c(c1)OCO3)CN2 | 4.8% (inactive)
91 | Cc1ccc(Oc2ccc(NC(=O)c3ccco3)cc2)cc1 | 84.2% (active)
92 | Cc1csc(NC(=O)c2nc(-c3ccccc3)n(-c3ccccc3)n2)n1 | -19.1% (inactive)
93 | O=S(=O)(Nc1ccc(S(=O)(=O)N2CCOCC2)cc1)c1ccccc1 | 7.6% (inactive)
94 | COc1ccc(-n2nnnc2SCC(=O)Nc2cccc(NC(C)=O)c2)cc1OC | 11.1% (inactive)
95 | Cc1oc(-c2ccc(F)cc2)cc1-c1nn2c(-c3ccco3)nnc2s1 | -11.2% (inactive)
96 | COc1ccc(C)cc1NC(=O)c1nnn(Cc2cc(C)ccc2C)c1N | -4% (inactive)
97 | CCOc1ccc(C2CC(=O)NC(SCC(=O)OC)=C2C#N)cc1 (centres undefined) | -6.5% (inactive)
98 | CN(c1ccccc1C(=O)NCc1ccco1)S(C)(=O)=O | 3.4% (inactive)
99 | O=C(COc1ccccc1)Nc1ccccc1N1CCCCC1 | -5.3% (inactive)

Reference: PubChem BioAssay AID431 (Sanford-Burnham Center for Chemical Genomics, 2006)
